# PubChem BioAssay (NCATS)
# Results filed as inconclusive are left out. A number with no mark means an inactive call. Calls come from the whole dose curve; as a rule, active = well fitted inhibition curve with a large enough effect; inconclusive = small, poorly fitted or top-dose-only effect; inactive = flat fitted curve, though single readings scatter.
# Test system: MCC-26
# Experiment: qHTS assay to identify novel small-molecules to repurpose for Merkel cell carcinoma treatment (AID 1296009); note: nearly all actives have a fitted effect of over 60% in size
# Settings: MCC and control cell lines, CellTiter-Glo viability, 72 h; series mostly up to 46 µM; activity change, negative = cytotoxicity: at the top concentration
# Excerpt: MCC is a rare and aggressive neuroendocrine skin cancer with limited treatment options. Approximately 80% of MCCs have the Merkel cell polyomavirus (MCPyV) DNA integrated into the host genome (virus-positive: VP-MCC) and viral oncogenes drive oncogenesis. The remaining MCCs are virus-negative (VN-MCC) and are caused by UV mutagenesis. To identify novel treatments for VP-MCC and/or VN-MCC we screened three VP-MCC cell lines (WAGA, MKL-1, MKL-2), three VN-MCC cell lines (MCC-13, MCC-26, UISO), and four immortalized, non-transformed control cell lines (HaCaT, HEK293T, CRL7250, NIH-3T3) against ~2,400 compounds in the NCGC Pharmaceutical Collection (NPC) and ~1,900 compounds in the Mechanism Interrogation PlatE (MiPE). Using cell viability as a readout (CellTiter-Glo assay) we found both overlapping and distinct drugs that can be repurposed for the treatment of VP-MCC and VN-MCC.
# A high-throughput screen was conducted in 1536-well white flat bottom plates (Corning) on a Kalypsys robotic system. Cell lines WAGA, MKL-1, MKL-2, MCC-13, MCC-26, UISO, HaCaT, HEK293T, CRL7250, and NIH-3T3 were screened against 2 small molecule annotated drug libraries NPC and MIPE in dose response (8 and 11 pt. respectively) measuring cell viability after 72 hours of incubation. […] A 1,536 pintool (Kalypsys) was used to transfer 23 nL of compound in DMSO to the 1,536-well assay plates. After 72 hr incubation at 37 degree celsius, 2.5 uL of CellTiter-Glo (Promega) was dispensed into each well using a BiorapTR. Plates were incubated at room temperature for 10 min, transferred to a ViewLux (PerkinElmer) and the luminescence was recorded using an exposure time of 2 seconds. Relative luminescence units (RLUs) were normalized to in-plate controls (no cells as a positive (cytotoxicity) control, DMSO as negative control) and the normalized data was processed using NCATS in-house software.
# % is set by controls: 0 for no effect and ±100 for the full control effect.
row,Compound,"activity change, negative = cytotoxicity"
1,O=C1c2cccc3c2[C@H](CCC3)CN1[C@@H]1CN2CCC1CC2,1.85%
2,O=C(CCN1CCN2CCCC2C1)N1c2ccccc2Sc2ccc(Cl)cc21 (stereo not given),-9.08% [at 16.1 µM]
3,CCN(CC)CCOc1ccccc1C(=O)CCc1ccccc1,-6.75%
4,CCOc1cc(OCC)c(C(=O)CCC(=O)O)cc1OCC,8.5%
5,CCCCC(CC)CN1CN(CC(CC)CCCC)CC(C)(N)C1 (stereo not given),-12%
6,O=C(Nc1ccccc1)OCC(CN1CCCCC1)OC(=O)Nc1ccccc1 (stereo not given),-6.86%
7,CCc1cc(Cl)c(OC)c(C(=O)NC[C@@H]2CCCN2CC)c1O,-1.11%
8,CC(=O)Nc1ncc([N+](=O)[O-])s1,10.9%
9,CCc1oc2ccccc2c1C(=O)c1cc(I)c(O)c(I)c1,-5.35%
10,CCOC(=O)c1ccc(N)cc1,-15.3%
11,CCCCC(CC)COC(=O)/C=C/c1ccc(OC)cc1 (stereo not given),7.42%
12,CCN(CC)CCNC(=O)COc1ccc(OC)cc1,-12.5%
13,O=C(CN1CCN(Cc2ccc3c(c2)OCO3)CC1)N1c2ccccc2Sc2ccccc21,1.59%
14,COc1ccc(S(=O)(=O)N2c3ccc(Cl)cc3[C@@](O)(c3ccccc3Cl)[C@H]2C(=O)N2CCC[C@@H]2C(N)=O)cc1OC,-6.96%
15,CCC(Cc1c(I)cc(I)c(N)c1I)C(=O)O (stereo not given),6.41%
16,O=C1OC2(c3ccccc31)c1cc(Br)c(O)c(Br)c1Oc1c2cc(Br)c(O)c1Br,-6.59%
17,COc1cc(O)c(C(=O)c2ccccc2)cc1S(=O)(=O)O,-0.033%
18,OC(C#CCN1CCCC1)(c1ccccc1)c1ccccc1,1.39%
19,NS(=O)(=O)c1cc(C(=O)O)cc(N2CCCC2)c1Oc1ccccc1,-3.15%
20,CCC(CC)(CC(=O)Nc1cccc(/C=C/c2nc(C3CCC3)cs2)c1)C(=O)O,-4.77%

row,Compound,"activity change, negative = cytotoxicity"
1,CN(C)C(=O)Nc1ccc(Cl)c(Cl)c1,-6.31%
2,O=C(O)CCC(=O)Nc1ccc(S(=O)(=O)Nc2nccs2)cc1,-14.3%
3,CCCCCCCC/C=C\CCCCCCCCN,5.4%
4,NC(=O)n1c(O)c(C(=O)c2cccs2)c2cc(Cl)ccc21,0.537%
5,C#C[C@]1(OC(C)=O)CC[C@H]2[C@@H]3CCC4=C/C(=N/O)CC[C@@H]4[C@H]3CC[C@@]21CC,-14.8%
6,COP(=O)(OC)OC(c1ccc(Cl)cc1)P(=O)(OC)OC (stereo not given),-14.1%
7,O=S(=O)(O)c1ccc(O)cc1,10.7%
8,CC(=O)N[C@@H](CCC(=O)O)C(=O)O,6.66%
9,CC(C)=CCOc1ccc(/C=C/C(=O)c2ccc(OCC=C(C)C)cc2OCC(=O)O)cc1,-1.81%
10,CCN1CCN(C(=O)N[C@@H](C(=O)N[C@@H]2C(=O)N3C(C(=O)O)=C(CSc4nnnn4C)CS[C@H]23)c2ccc(O)cc2)C(=O)C1=O,-0.695%
11,CC(=O)O[C@H]1C[C@@H]2CC[C@@H]3[C@H](CC[C@@]4(C)[C@H]3C[C@H]([N+]3(C)CCCCC3)[C@@H]4OC(C)=O)[C@@]2(C)C[C@@H]1N1CCCCC1,5.44%
12,Cn1c(=O)c2[nH]c(Br)nc2n(C)c1=O,7.02%
13,CO[C@H]1C=CO[C@@]2(C)Oc3c(C)c(O)c4c(O)c(c(/C=N/N5CCN(C)CC5)c(O)c4c3C2=O)NC(=O)/C(C)=C\C=C[C@H](C)[C@H](O)[C@@H](C)[C@@H](O)[C@@H](C)[C@H](OC(C)=O)[C@@H]1C,-17.4%
14,CC(=C(CCOC(=O)C(C)C)SSC(CCOC(=O)C(C)C)=C(C)N(C=O)Cc1cnc(C)nc1N)N(C=O)Cc1cnc(C)nc1N,16.6%
15,COc1ccc(CN(CCN(C)C)c2ncccn2)cc1,-1.34%
16,Oc1ccccc1C=NCc1ccccc1,5.97%
17,O=C(Nc1ncc([N+](=O)[O-])s1)c1cccs1,-26.7%
18,C/C=C/c1ccc(O)c(OC)c1,-1.33%
19,Clc1cccc(C(c2ccc3nc[nH]c3c2)n2ccnc2)c1 (stereo not given),1.5%
20,CCO[C@@H]1O[C@H](C(COCc2ccccc2)OCc2ccccc2)[C@H](OCc2ccccc2)[C@H]1O (stereo not given in full),-0.772%
